In PubChem BioAssay (NCI):
About 83,000 compounds went through this panel and 20% of them were active in at least one assay; those are over-represented in the sample as a whole.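 A percent growth of 40 corresponds to 60% growth inhibition; 0 means no net growth; -100 means all cells died. Active threshold: below 10.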 A number with no mark means an inactive call. Active and inactive are the calls of the source.

Experiments:
Assay in all cases: NCI-60 one-dose screen, 48 h (100 = growth as untreated, 0 = no growth, -100 = all killed)
Details in all cases: 10 µM
[1] = system: RPMI-8226 leukemia
[2] = system: OVCAR-8 ovarian
[3] = system: OVCAR-5 ovarian
[4] = system: OVCAR-4 ovarian
[5] = system: SK-OV-3 ovarian
[6] = system: IGROV1 ovarian
[7] = system: OVCAR-3 ovarian
[8] = system: HS 578T breast
[9] = system: NCI/ADR-RES ovarian
[10] = system: T-47D breast
[11] = system: BT-549 breast
[12] = system: MDA-MB-435 melanoma
[13] = system: SW-620 colon
[14] = system: MCF7 breast
[15] = system: HCT-116 colon
[16] = system: HCC-2998 colon
[17] = system: KM12 colon
[18] = system: MDA-MB-468 breast

Compound | growth [1] | growth [2] | growth [3] | growth [4] | growth [5] | growth [6] | growth [7] | growth [8] | growth [9] | growth [10] | growth [11] | growth [12] | growth [13] | growth [14] | growth [15] | growth [16] | growth [17] | growth [18]
CC(=O)Nc1ccc(-n2cnc3cc(-c4ccc(O)cc4)ccc32)cc1C | 42.7% | 58% | 72.7% | 70.2% | 78.8% | 80.2% | 80.3% | 64.6% | 29.4% | 32.6% | 50.7% | -13.2% (active) | 44.2% | 50.9% | 70% | 60.7% | 22.1% | -7.11% (active)
CC1(C)CC[C@]2(C(=O)NCCCNCCCCNCCCN)CC[C@]3(C)C(=CC[C@@H]4[C@@]5(C)Cc6c([nH]c7ccccc67)C(C)(C)[C@@H]5CC[C@]43C)[C@H]2C1 | 68.3% | 98.6% | 91.1% | 102% | 66.6% | 77.3% | 118% | 93.6% | 93.2% | 78.7% | 109% | 106% | 113% | 62.9% | 65.3% | 96.5% | 96.4% | 75.3%
CC1=C(C(=O)OC(C)C)C(c2ccc(O)cc2)NC(=S)N1 (stereo unspecified) | 95.7% | 130% | 116% | 115% | 107% | 110% | 105% | 103% | 97.5% | 102% | 82.7% | 110% | 120% | 97.7% | 98.1% | 107% | 106% | 99%
C#CCNC(=O)[C@]12CCC(C)(C)C[C@H]1C1=CC[C@@H]3[C@@](C)(CCC#N)[C@H](C(=C)C)CC[C@@]3(C)[C@]1(C)CC2 | 22.2% | 64.2% | 77.4% | 68.2% | 62.6% | 71.9% | 91.8% | 79.4% | 62.5% | 28% | 75.6% | 72.2% | 74.1% | 34% | 27.2% | 75.4% | 54.8% | 34.7%
Clc1ccc(/C=N/Nc2ncnc3sc4c(c23)CCN(Cc2ccccc2)C4)cc1 | 14% | -56.2% (active) | -18.8% (active) | -75.9% (active) | 30.3% | 34.4% | -79.9% (active) | -11% (active) | -55.2% (active) | -0.297% (active) | -6.23% (active) | -45.3% (active) | -74% (active) | -47.5% (active) | -93.5% (active) | 19.8% | -26.9% (active) | -62.4% (active)
Cc1ccc(NCC(=O)Nn2c(COc3ccccc3)nc3ccccc3c2=O)cc1 | 85.9% | 60.1% | 92.3% | 25.4% | 52.8% | 82.4% | 75.4% | 66.1% | 72.6% | 82.6% | 97.6% | 92.6% | 95.1% | 82% | 85.1% | 95.7% | 100% | 80.1%
CS(=O)(=O)Nc1ccc(-c2ccc3c(c2)ncn3-c2ccc(NC(=O)Nc3ccc(Cl)c(C(F)(F)F)c3)cc2)cc1 | -28.6% (active) | -34.8% (active) | -84.9% (active) | -47.2% (active) | -53.4% (active) | -43.1% (active) | -54.3% (active) | -33.2% (active) | -1.05% (active) | -31.2% (active) | -83.8% (active) | -85.4% (active) | -67% (active) | -77.8% (active) | -87.7% (active) | -73.6% (active) | -57.8% (active) | -50.7% (active)
O=C(Nc1ccccc1)Nc1nc2ccccc2s1 | 78.3% | 90.2% | 92.4% | 78.2% | 78.4% | 54.8% | 110% | 86.9% | 91.8% | 25.5% | 89.6% |  | 111% | 21.4% | 85.9% | 85% | 90.1% | 
COc1ccc2nc(Nc3cccc(NC(=O)c4ccc(CN5CCN(C)CC5)c(C(F)(F)F)c4)c3)ccc2c1 | -33% (active) | -38.1% (active) | -75% (active) | -27.1% (active) | -48.8% (active) | -69.8% (active) | -36% (active) | -23.1% (active) | -37.9% (active) | -25.9% (active) | -45.8% (active) | -96% (active) | -89.7% (active) | -97.1% (active) | -15.3% (active) | -99.4% (active) | -68.1% (active) | -97.1% (active)
O=C1Nc2ccc(Cl)cc2/C1=C/c1cccc(OCc2ccccn2)c1 | -45.3% (active) | -42.6% (active) | -45.2% (active) | 4.17% (active) | 4.02% (active) | 0.125% (active) | -35.8% (active) | -1.17% (active) | -23.8% (active) | -2.11% (active) | -7.83% (active) |  | -38% (active) | -0.24% (active) | -98.3% (active) | -73.2% (active) | -32.3% (active) | -30% (active)
COc1ccccc1NCc1ccc(CO)n1-c1ccc(C)cc1 | 85.8% | 101% | 111% | 97.7% | 81.5% | 91.5% | 95.6% | 98% | 95.9% | 77.4% | 101% | 110% | 109% | 85.3% | 80% | 114% | 105% | 97.3%
C=C(c1ccc(OC)c(N)c1)c1cc(C)nc2ccccc12 | 10.9% | 8.32% (active) | 26.3% | 57.8% | 21.7% | 17.1% | -4.17% (active) | 38.9% | -29% (active) | 62.6% | 64.8% |  | 18.4% | 9.03% (active) | 8.49% (active) | 11.4% | 10.5% | -16.3% (active)
COc1cccc(-c2nn(-c3ccccc3)cc2-c2ccnc(NCCCNC(=O)Nc3ccc(F)cc3)c2)c1 | -27.4% (active) | 11.1% | 27.1% | 22.8% | 3.71% (active) | 15.8% | 28.4% | -3.48% (active) | -35.6% (active) | 4.77% (active) | -20.6% (active) | -59% (active) | 14.5% | -15.5% (active) | 6.26% (active) | -25.1% (active) | 5.44% (active) | -54.7% (active)
COc1ccsc1/C=N/NC(=O)c1[nH]c2ccc(Br)cc2c1-c1ccccc1 | -13.6% (active) | -16.2% (active) | 26.6% | 22.1% | 20.9% | 22.6% | 25.8% | -1.24% (active) | -23.9% (active) | -2.72% (active) | 13.8% | 2.33% (active) | 18.4% | 1.13% (active) | 0.361% (active) | -5.18% (active) | -0.302% (active) | -6.2% (active)
CC(C)C(=O)Nc1ccc(C(=O)NC(=S)Nc2ccc(C(=O)O)cc2)cc1 | 128% | 111% | 96.6% | 111% | 99.9% | 106% | 91.1% | 98.8% | 104% | 98.9% | 79.5% | 102% | 107% | 99.9% | 104% | 110% | 106% | 96%
COc1csc(/C=N/NC(=O)c2[nH]c3ccc(Br)cc3c2-c2ccccc2)c1 | 6.04% (active) | 2.26% (active) | 17.5% | 30.3% | 26.3% | 22% | 6.96% (active) | -1.74% (active) | -35.2% (active) | 47.1% | 31.8% |  | 17.9% | -3.06% (active) | -29.4% (active) | 7.87% (active) | 3.46% (active) | -18% (active)
O=C1Nc2cc(Cl)ccc2/C1=C/c1cccc(OCc2ccc(Br)cc2F)c1 | -20.1% (active) | -15.8% (active) | 30.2% | 39.1% | 40.7% | 20.2% | -39% (active) | -10.1% (active) | -35.1% (active) | 9.72% (active) | 10.5% | -64.4% (active) | 19.5% | 5.38% (active) | 1.63% (active) | 26% | 1.67% (active) | -9.05% (active)
